Experimental findings from PubChem BioAssay AID1851 (National Center for Advancing Translational Sciences (NCATS), 2009) are described below.

Hit rate of the full screen: of about 16,000 compounds, about 5,100 (32%) were called active. Not shown: some 25% with an inconclusive outcome. This is one part of the list. Unmarked numbers belong to inactive results. The call rests on the fitted dose curve; in most records, active means well fitted curve in the direction sought with a large enough effect; inconclusive means small, poorly fitted or top-dose-only effect, or effect the other way; inactive means no such curve, though single readings can be large or run the other way.
On the % scale 0 is the no-effect control and ±100 the full control effect.

The target in the assay is Cytochrome P450 3A4 (Homo sapiens) (UniProt P08684). Briefly: Cytochrome panel assay with activity outcomes. To be noted: recombinant CYP, pro-luciferin dealkylation, luminescence, p450-cyp3a4; series mostly up to 57.1 µM; activity, negative = inhibition: at the top concentration.
Cytochrome P450 3A4 (Homo sapiens), sequence (P08684 whole entry, looked up): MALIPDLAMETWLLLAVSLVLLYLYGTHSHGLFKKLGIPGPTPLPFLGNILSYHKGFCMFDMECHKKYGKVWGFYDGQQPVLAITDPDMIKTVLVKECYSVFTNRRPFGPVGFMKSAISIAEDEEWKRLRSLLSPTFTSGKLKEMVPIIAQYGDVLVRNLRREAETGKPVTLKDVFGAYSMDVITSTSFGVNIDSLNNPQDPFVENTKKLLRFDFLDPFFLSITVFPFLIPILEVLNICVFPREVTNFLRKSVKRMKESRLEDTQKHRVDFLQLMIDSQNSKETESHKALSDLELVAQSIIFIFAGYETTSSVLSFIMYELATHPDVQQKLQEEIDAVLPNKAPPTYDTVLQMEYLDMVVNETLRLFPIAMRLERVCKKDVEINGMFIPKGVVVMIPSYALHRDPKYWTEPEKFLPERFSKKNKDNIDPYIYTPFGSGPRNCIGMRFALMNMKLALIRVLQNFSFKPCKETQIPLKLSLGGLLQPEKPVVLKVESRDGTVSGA
Consider `N#C/C(=C\c1ccc(Cl)cc1)c1nc2ncccc2[nH]1`, for which the activity, negative = inhibition is -7.91% [at 2.29 µM]. On the same count and under the same terms, the value for `CCc1ccccc1NC(=O)CSc1nc(-c2ccccc2)nn1C(=O)c1cccc([N+](=O)[O-])c1` was -8.74% [at 2.29 µM]; that for `CCN(CC)C(=O)C1CC(=O)N(c2ccc(OC)cc2)C1c1ccc(OC)cc1` (stereo not given) was -28.4% [at 2.29 µM]. What is called AC50 is the midpoint of the concentration-response curve, whichever way the signal moves. Turning to `COc1ccc(NC(=O)c2cc(-c3cccnc3)nc3ccc(C)cc23)cc1OC`, the AC50 was 1.41 µM (active). Regarding `O=C(CCc1ccccc1)NNC(=O)c1ccco1`, the “activity, negative = inhibition” value is -9.25%. For the compound `Cc1ccc(C(=O)N2CCN(C3c4cccc5cccc(c45)C3NS(=O)(=O)c3ccccc3)CC2)cc1` (stereo not given), the AC50 was 0.0355 µM (active). On the same count and under the same terms, the result for `O=C(NCc1ccccc1)c1ccc(S(=O)(=O)N2CCCc3ccccc32)cc1` reads 10 µM (active). Regarding `Cc1ccc(NC(=O)c2ccccc2C(=O)O)cc1C`, the activity, negative = inhibition was -9.2% [at 11.4 µM]. Consider `Cc1ccccc1Cn1nc(C)c(NC(=O)c2sc3ccccc3c2Cl)c1C`, for which the AC50 is 11.2 µM (active). `CCCNC(=O)OC[C@@H]1O[C@H](c2ccccc2)C=C[C@@H]1Oc1ccc(OC)cc1`: the AC50 is 3.98 µM (active). On the same count and under the same terms, the result for `Clc1ccccc1-c1nccc(NCCN2CCOCC2)n1` reads 15.8 µM (active). Consider `Cc1cc(=O)c2ccccc2[nH]1`, for which the “activity, negative = inhibition” value is 5.16%.

With `O=C1C=C(NCCN2CCOCC2)CC(c2ccccc2)C1` (stereo not given), the “activity, negative = inhibition” value is -22.3%. Regarding `CSc1nc(C)c(CCOC(=O)c2ccccc2)c(=O)[nH]1`, the AC50 result is “inactive”. As for `COc1ccc(-c2n[nH]c(C)c2-c2ccc(Cl)cc2)c(O)c1`, the AC50 is 14.1 µM (active). On to `FC(F)(F)c1ccccc1-c1ccc2ncnc(NCc3cccs3)c2c1`, for which the AC50 is 5.01 µM (active). In the case of `Cc1cc(SC(C)C(=O)Nc2c(C)n(C)n(-c3ccccc3)c2=O)nc2ccccc12` (stereo not given), the AC50 is 12.6 µM (active). On to `CC(=O)NCCc1ccc(O)c(O)c1`, for which the “activity, negative = inhibition” value is -7.98%. For `COc1ccc(Oc2ncc3ncc(=O)n(Cc4cccs4)c3n2)cc1`, the AC50 was 3.16 µM (active). Regarding `COC(=O)CCSc1cc([N+](=O)[O-])cc2c1c(C1OCCS1)nn2-c1ccccc1` (stereo not given), the AC50 is 14.1 µM (active).

`O=C(CSCc1c(Cl)cccc1Cl)NCc1cccnc1`: the AC50 is 3.16 µM (active). As to `O=C(O)CCC(=O)N1CCOc2ccc(Cl)cc21`, the “activity, negative = inhibition” value is 4.52%. In the case of `COc1ccccc1Cn1c(=S)[nH]c2cc(C(=O)N3CCN(C)CC3)ccc2c1=O`, the “activity, negative = inhibition” value was 12.8%. With `Nc1nc(SCC(=O)O)[nH]c(=O)c1N`, the activity, negative = inhibition was -4.46% [at 11.4 µM].

`COc1ccc(/C=N/N(C(C)=O)c2nc(-c3ccc(C)cc3)cs2)cc1`: the “activity, negative = inhibition” value is 3.8%.

`O=C1C2=C(NC(=S)NC2c2ccc(Cl)cc2)NC(c2ccc(Cl)cc2)N1c1ccc(Cl)cc1` (stereo not given): the AC50 was 2.82 µM (active). Take `Cc1nnsc1SC(C)C(=O)O` (stereo not given): the “activity, negative = inhibition” value was -7.52%.

As to `Cc1cc(NC(=O)CSc2nc3ccccc3c(=O)n2CCCC(=O)NCc2ccco2)n[nH]1`, the AC50 was 3.55 µM (active).

`CC(=O)Nc1ccc(NC(=O)CC2Nc3cccc4cccc(c34)NC2=O)cc1` (stereo not given): the AC50 was 10 µM (active). With `Cc1ccc2c(c1)nnn2C1CCN(CC(=O)N2c3ccccc3CC2C)CC1` (stereo not given), the AC50 is 10 µM (active). On to `c1ccc2c(c1)C(=Nc1ccc(N=C3c4ccccc4-c4ccccc43)cc1)c1ccccc1-2`, for which the activity, negative = inhibition was -5.03% [at 11.4 µM]. For the compound `COc1ccc(-n2c(C)cc(C=O)c2C)cc1Cl`, the activity, negative = inhibition is 6.7% [at 2.29 µM]. For `CCOC(=O)c1nc2sc(C)c(C)c2c(=O)[nH]1`, the “activity, negative = inhibition” value is -5.37%. Turning to `CCNC(=S)NNC(=O)CCn1c2ccccc2c2ccccc21`, the AC50 is 4.47 µM (active). As for `O=C1C=C[C@@H](O)[C@H]2[C@@H]3C(=O)N(c4cccc(Oc5ccccc5)c4)C(=O)[C@@H]3CC[C@H]12`, the activity, negative = inhibition is -11.6% [at 11.4 µM]. For the compound `Cc1ccc(C(=O)NC(=S)Nc2cc(C(F)(F)F)ccc2Cl)cc1`, the “activity, negative = inhibition” value was 0.666%.

With `COC(=O)c1ccc(C2C(Oc3ccccc3)C(=O)N2CCc2ccc(OC)c(OC)c2)cc1` (stereo not given), the AC50 was 2.82 µM (active). In the case of `COc1cccc(C(=O)Nc2cc(C(F)(F)F)ccc2Cl)c1`, the AC50 was 7.94 µM (active).

Consider `C[N+]1(NCC[N@@+]2(C)CCc3ccccc3C2)CCCCC1`, for which the activity, negative = inhibition is 0.246% [at 11.4 µM]. Turning to `CN(C)c1ncc2nc(-c3ccc(Cl)cc3)c(=O)n(Cc3cccs3)c2n1`, the “activity, negative = inhibition” value is 7.01%. Same read-out and setting: the result for `Cc1cc(C)cc(-n2c(C)cc(C=C(C#N)C#N)c2C)c1` reads 4.93%. As to `O=C(CSCc1ccccc1)Nc1cccc(C(=O)Nc2ccccc2C(=O)O)c1`, the AC50 was 14.1 µM (active). Consider `O=C(NCc1ccco1)C(c1ccccc1)N(C(=O)Cc1cccs1)c1ccccc1F` (stereo not given), for which the AC50 was 0.794 µM (active). `O=C(NNC(=O)c1sc2ccccc2c1Cl)Nc1ccc(Cl)cc1`: the AC50 was 12.6 µM (active). Regarding `CCCOc1ccc(C(=O)NNC(=S)NC(=O)CC)cc1`, the activity, negative = inhibition was -8.65% [at 2.29 µM].

In the case of `O=C(O)/C(=C\c1ccccc1)c1ccccc1`, the activity, negative = inhibition was -6.04% [at 11.4 µM].

Take `Cc1ccc(S(=O)(=O)NC(=O)OC23COCN2COC3)cc1`: the activity, negative = inhibition is -8.25% [at 11.4 µM].

For the compound `S=c1[nH]nc(C2CCCCC2)n1/N=C/c1cccs1`, the AC50 is 12.6 µM (active).

In the case of `COc1cccc([C@@H]2Oc3ccc(OC)cc3C(=O)[C@H]2O)c1`, the AC50 is 3.98 µM (active). For the compound `O=C(CCCn1c(=S)[nH]c2cc3c(cc2c1=O)OCO3)N1CCN(c2ccccc2)CC1`, the AC50 is 0.447 µM (active). As to `CCN(CC)C(=O)c1cc2cc([N+](=O)[O-])ccc2s1`, the activity, negative = inhibition is 20.4% [at 11.4 µM]. Take `C#CCCCO/N=C1/[C@H]2O[C@@H]2[C@@H](O)[C@H]2[C@H]1CCn1c(=O)n(Cc3cc4c(cc3Cl)OCO4)c(=O)n12`: the activity, negative = inhibition was -10.8% [at 11.4 µM]. Turning to `Cc1ccc(C)c(Cn2c(C(=O)OC(C)C)cc3c2ccn3C)c1`, the AC50 is 7.94 µM (active). For `C/C(=N\NC(N)=O)c1ccc(Cl)cc1`, the activity, negative = inhibition is -0.483% [at 11.4 µM]. In the case of `N#CC(=C1CCCC1)c1nc(-c2ccccc2)cs1`, the half-maximal activity concentration (AC50) was 15.8 µM (active).

Consider `Clc1ccc(-c2nnc(CCc3ccccc3)o2)c(Cl)c1`, for which the activity, negative = inhibition is 0.747% [at 2.29 µM]. `Cn1c(=O)c2cc(S(=O)(=O)NCCC(=O)NCCc3ccc(Cl)cc3)ccc2n(C)c1=O`: the AC50 is 12.6 µM (active).

Turning to `COc1cccc(-n2ccnc2SCC(=O)Nc2nccs2)c1`, the AC50 was 3.55 µM (active). Regarding `O=C(c1ccc2c(c1)N(Cc1ccccc1)C(=O)CS2)N1CCOCC1`, the “activity, negative = inhibition” value is -28.8%. For `O=c1c2cnn(-c3ccccc3)c2nnn1/N=C/c1cccnc1`, the “activity, negative = inhibition” value is -26.8%.
